Results published in PubChem BioAssay.
Calls of active or inactive are those of the source.

What was measured:
[1] = A549 cell viability effects, profiling panel, calcein-AM fluorescence, 48 h, basal (AID 1162); details: higher = more signal
[2] = adipocyte viability effects, profiling panel, cell-based, 3T3-L1 adipocytes, calcein-AM fluorescence, 48 h, basal (AID 1163); details: 3T3-L1 adipocytes viability, higher = more signal
[3] = HepG2 cell viability effects, profiling panel, calcein-AM fluorescence, 48 h, basal (AID 1164); details: higher = more signal
[4] = MM1S cell viability effects, profiling panel, calcein-AM fluorescence, 48 h, basal (AID 1165); details: higher = more signal;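 further: viability of MM1S multiple myeloma cells under basal unstimulated conditions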
[5] = basal RPMI8226 viability, no added stimulus, profiling panel, cell-based, calcein-AM fluorescence, 48 h, PK04 Diversity Set (AID 1166); details: RPMI8226 myeloma viability, higher = more signal;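 further: cells grown under basal conditions without added stimulus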
[6] = basal HepG2 mitochondrial membrane potential changes, profiling panel, cell-based, JC-1 fluorescence, 24 h, 100 nL compound (AID 1167); details: higher = more signal
[7] = basal 3T3-L1 adipocyte mitochondrial potential changes, profiling panel, cell-based, JC-1 fluorescence, 3T3-L1 adipocytes, 24 h, 100 nL compound (AID 1168); details: JC-1 mitochondrial fluorescence, higher = more signal, called active from +8 up or from −8 down
[8] = basal RPMI8226 mitochondrial membrane potential changes, profiling panel, cell-based, JC-1 fluorescence, 24 h, 100 nL compound (AID 1169); details: RPMI8226 myeloma, JC-1 mitochondrial potential fluorescence, higher = more signal
[9] = basal MM1S mitochondrial membrane potential changes, profiling panel, cell-based, JC-1 fluorescence, 24 h, 100 nL compound (AID 1170); details: higher = more signal
[10] = A549 lung cancer cell viability effects, profiling panel, resazurin fluorescence, 24 h, PK04 Diversity Set (AID 1171); details: higher = more signal, called active from +8 up or from −8 down
Further: test concentration not given here.

| Compound | z-score [1] | z-score [2] | z-score [3] | z-score [4] | z-score [5] | z-score [6] | z-score [7] | z-score [8] | z-score [9] | z-score [10] |
| --- | --- | --- | --- | --- | --- | --- | --- | --- | --- | --- |
| CC(C)C(=C=CC[C@@H](O)c1ccc(OCCO)cc1)C[C@@H](O)COCc1ccccc1 | 2.2 | 1.46 | 1.2 | -0.619 | 0.471 | 1.52 | 0.404 (inactive) | -0.147 | -1.11 | 0.343 (inactive) |
| COc1cc2c(cc1OC)CN(C(=O)[C@@H]1[C@H]3C(=O)O[C@H](c4ccccc4)[C@H](c4ccccc4)N3[C@H](c3ccccc3OCCO)[C@@]13C(=O)Nc1ccc(C#CCCO)cc13)CC2 | 1.26 | 0.784 | 0.665 | -0.777 | -0.803 | 0.453 | 1.2 (inactive) | -1.21 | -0.107 | 1.28 (inactive) |
| COC(=O)[C@@]1(Cc2ccc(OC)cc2)[C@H]2c3cc(C(=O)N4CCCC4)n(Cc4ccc(C)c(F)c4F)c3C[C@H]2CN1C(=O)c1ccccc1 | 0.842 | 0.0891 | 0.682 | -1.59 | -2.66 | 3.41 | -0.411 (inactive) | -0.735 | -1.51 | -0.268 (inactive) |
| COc1cc(C(O)C2C=CC3C(=O)NC(=O)C3N2Nc2ccccn2)cc(OC)c1OC (stereo not given) | -0.928 | -0.66 | -1.31 | -0.494 | 0.611 | -1.2 | -0.524 (inactive) | -0.0982 | -0.0424 | -0.706 (inactive) |
| C=C(CCCC)/C(=C/C[C@@H](OC(C)=O)c1ccc(OCCO)cc1)c1cnc2ccccc2c1 | 2.57 | 0.197 | 1.12 | -1.27 | -0.0971 | 1.65 | -0.38 (inactive) | -0.364 | -1.16 | 0.775 (inactive) |
| C=C(CCCC)/C(=C/C[C@H](OC(C)=O)c1ccccc1OCCO)c1cc(C(=O)OC)ccc1OC | 0.379 | 1.66 | -0.418 | -1.36 | -1.93 | 2.79 | 0.63 (inactive) | 0.275 | 0.0208 | 0.423 (inactive) |
| COC(=O)[C@@]1(Cc2ccc(F)cc2)[C@H]2c3cc(C(=O)N(C)C)n(Cc4cc(F)c(F)c(F)c4)c3C[C@H]2CN1C(=O)c1ccccc1 | -0.917 | -0.147 | 0.178 | -0.711 | -1.93 | 0.345 | -1.26 (inactive) | -0.803 | -1.75 | -2.68 (inactive) |
| COc1ccccc1CN1C(=O)c2ccccc2[C@@H](C(=O)NC2CC2)[C@@H]1c1ccc(CO)cc1 | 1.44 | -0.348 | 1.26 | 0.467 | -0.376 | 2.33 | 0.171 (inactive) | 0.371 | -0.0698 | 0.469 (inactive) |
| COC(=O)[C@@]1(CCC(=O)OC(C)(C)C)N=C(c2ccc(OCCCO)cc2)O[C@H]1c1ccccc1N=[N+]=[N-] | -1.99 | 1.12 | -1.92 | -3.6 | -3.93 | -0.429 | 0.581 (inactive) | -1 | -2.34 | -2.08 (inactive) |
| COCCCNC(=O)[C@@]1(C)c2ccccc2C(=O)N(C(C)C)[C@H]1c1ccc(CO)cc1 | -0.276 | -0.208 | -0.51 | 0.0651 | 0.532 | 0.043 | 0.304 (inactive) | 0.887 | -0.441 | 0.601 (inactive) |
| COCCOC(=O)N1C(=O)[C@@]2(c3cc(C#CCC(C(=O)OC)C(=O)OC)ccc31)[C@H](c1ccccc1OCCO)N1[C@H](c3ccccc3)[C@H](c3ccccc3)OC(=O)[C@H]1[C@@H]2C(=O)NC[C@H](O)c1ccccc1 | -0.0256 | 0.821 | 0.015 | -3.44 | -3.9 | -0.187 | 2.16 (inactive) | -0.776 | -1.81 | -0.55 (inactive) |
| CNS(=O)(=O)c1ccc(C)cc1 | 0.753 | 0.451 | 1.4 | 0.269 | 0.0427 | 0.384 | 1 (inactive) | -0.049 | 0.937 | -0.126 (inactive) |
| COC(=O)[C@@]1(CCS(=O)(=O)c2ccccc2)N=C(c2ccc(OCCCO)cc2)O[C@H]1c1ccccc1CN=[N+]=[N-] | -1.33 | -0.688 | -1.12 | -1.92 | -2.59 | -1.13 | 0.877 (inactive) | -1.22 | -1.56 | -2.08 (inactive) |
| O=C1c2ccccc2[C@](Cc2ccccc2I)(C(=O)NCCN2CCOCC2)[C@H](c2ccc(CO)cc2)N1Cc1ccccc1Cl | 0.537 | 0.261 | 0.63 | -1.66 | -1.88 | 1.77 | -0.585 (inactive) | -0.273 | 0.918 | 0.928 (inactive) |
| COc1cc2c(cc1O)C(c1cccs1)N(C)CC2 (stereo not given) | -0.416 | -0.344 | 0.448 | 0.405 | 0.586 | -1.13 | -0.0427 (inactive) | -0.0651 | -1.06 | -0.568 (inactive) |
| C=CCOC(=O)[C@H]1[C@@H]2C(=O)O[C@@H](c3ccccc3)[C@@H](c3ccccc3)N2[C@@H](c2ccc(OCCOC(=O)[C@H]3C[C@H]4C(=O)N[C@@H](CCCCN(C)C)C(=O)N4[C@H]3c3ccc(O)cc3)cc2)[C@]12C(=O)Nc1ccc(I)cc12 | -0.041 | -0.032 | -0.959 | -0.203 | 0.427 | 0.75 | -0.623 (inactive) | 0.742 | 0.192 | -0.708 (inactive) |
| O=C(NCCN1CCOCC1)C1N=C(c2ccc(OCCCO)cc2)N(c2ccccc2)O1 (stereo not given) | 0.264 | -0.126 | 0.291 | 0.66 | -0.425 | 0.0176 | 0.653 (inactive) | -1.28 | 1.27 | 0.712 (inactive) |
| COC(=O)[C@@]1(Cc2ccc(F)cc2)[C@H]2c3cc(C(=O)N(C)C)n(Cc4ccccc4)c3C[C@H]2CN1C(=O)c1ccccc1 | -0.799 | -0.184 | -0.344 | -0.812 | -0.997 | 0.746 | -0.85 (inactive) | -0.28 | -0.529 | -0.631 (inactive) |
| CCOC(=O)C[C@H]1[C@H](OC(=O)c2cc3ccccc3oc2=O)[C@@H](NC(=O)c2ccccc2)c2cc(OCCCO)ccc2N1C(=O)c1ccc2ccccc2n1 | 0.282 | 0.785 | -0.112 | -0.0357 | -1.08 | -0.314 | 0.122 (inactive) | -0.311 | -0.0496 | -0.886 (inactive) |
| CCOC(=O)C[C@H]1[C@H](OC(=O)c2ccc(C(=O)c3ccccc3)cc2)[C@@H](NC(=O)c2ccccc2)c2cc(OCCCO)ccc2N1C(=O)Cc1ccc(OC)cc1 | 1.21 | -0.0981 | 0.316 | -0.797 | 0.0179 | 1.95 | 0.591 (inactive) | -0.696 | -0.231 | 0.261 (inactive) |
| CN(C)CCCC[C@@H]1NC(=O)[C@@H]2C[C@H](C(=O)NCCCCCCN)[C@H](c3cccc(OCCO)c3)N2C1=O | -0.481 | 1.24 | -1.21 | -0.304 | 0.294 | -1.3 | -0.735 (inactive) | -0.17 | 0.454 | -0.511 (inactive) |
| C=CC[C@]1(C(=O)NCc2ccccc2)N=C(c2ccc(OCCCO)cc2)O[C@H]1c1ccccc1N=[N+]=[N-] | -1.2 | 0.514 | -0.0143 | -1.77 | -1.41 | -0.456 | 0.474 (inactive) | -0.938 | 0.0422 | -0.888 (inactive) |
| COCCOC(=O)N1C(=O)[C@@]2(c3cc(C#Cc4ccc(OC)cc4)ccc31)[C@H](c1ccccc1OCCO)N1[C@H](c3ccccc3)[C@H](c3ccccc3)OC(=O)[C@H]1[C@@H]2C(=O)NC[C@H](O)c1ccccc1 | -0.796 | 1.02 | -0.206 | -0.889 | -2.23 | 0.117 | 3.21 (inactive) | -0.485 | -1.26 | -0.762 (inactive) |
| O=C1O[C@H](c2ccccc2)[C@H](c2ccccc2)N2[C@H]1[C@@H](C(=O)N1CCCCCCC1)[C@]1(C(=O)Nc3ccc(C#CCCO)cc31)[C@H]2c1ccccc1OCCO | 0.405 | 0.911 | 0.518 | -1 | -3.71 | 0.42 | 0.757 (inactive) | -1.3 | -1.11 | 0.458 (inactive) |
| Oc1ccc2cc[n+](Cc3sc4ccccc4c3Cl)cc2c1 | -0.66 | 0.552 | -0.934 | 0.241 | -1.86 | -1.4 | -0.0649 (inactive) | 0.376 | 1.78 | -0.655 (inactive) |
| C=CC[C@@]12N=C(c3ccc(OCCCO)cc3)O[C@@H]1c1ccccc1N(C)C2=O | -0.588 | 0.596 | -1.33 | -1.79 | -2.61 | 0.0239 | 1.51 (inactive) | -1.12 | -0.767 | -0.0732 (inactive) |
| CCCCCCc1nc(-c2cc(C)c(OC)c(C)c2)cc2c1[Si](C(C)C)(C(C)C)OC2 | -0.194 | 1.29 | 0.117 | -1.12 | -1.11 | -0.48 | -0.385 (inactive) | -0.547 | -0.288 | 1.1 (inactive) |
| CCCCCN1CC=CC23O[C@@H]4/C=C\CCC(C)OC(=O)C4[C@H]2C(=O)N(C(C)CO)[C@@H]3C1=O (stereo not given in full) | 0.342 | 0.287 | 0.356 | 0.508 | 0.311 | 0.558 | -0.00375 (inactive) | 0.724 | -0.759 | 1.02 (inactive) |
| O=C1[C@@]23C=C(Br)[C@H](C[C@@H]2CCOC3)[C@@]12CO2 | 0.845 | -0.711 | -0.0809 | -1.89 | -0.491 | -1.08 | -0.0633 (inactive) | -0.849 | -0.688 | -0.309 (inactive) |
